Records with an inconclusive call do not appear. Entries that show only a call come without a potency. Active and inactive are the calls of the source. Calls come from the whole dose curve; as a rule, active = well fitted cell-killing curve with a large enough effect; inconclusive = small, poorly fitted or top-dose-only effect, or effect the other way; inactive = no such curve, though single readings can be large or run the other way.
Potency is the fitted concentration of half-maximal effect.

The nature of this assay: Quantitative High-Throughput drug screen in 47 multiple myeloma cell lines against the NCATS MIPE library collection: Karpas620_DSMZ cell viability assay (AID 1918959). Note: nearly all actives have a fitted effect of over 30% in size. Particulars: Karpas620 myeloma viability, CellTiter-Glo ATP luminescence, 48 h; series mostly up to 45.8 µM. A digest of the protocol:
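Steps: seed 500 cells per well; pin-transfer MIPE 4.0 library; incubate 48 h at 37C, 5% CO2, humidified; add CellTiter-Glo, 5 min room temperature; read luminescence.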
(ATP-based viability assays read luminescence as a measure of living cells.)
`C#CC1(O)CCC2C3CCC4=CC(=O)CCC4(C)C3CCC21C` (stereo not drawn): the Potency entry was “inactive”. To `CC(C)(O)C(=O)Nc1ccc([N+](=O)[O-])c(C(F)(F)F)c1` belongs 18.7 µM (active); to `COc1ccc(CC2NCCc3cc(OC)c(OC)cc32)cc1OC` (stereo not drawn), “inactive”; to `C1=C2CCCN[C@H]2[C@@H]2C[C@H]1[C@@H]1CCCCN1C2`, “inactive”.

In the case of `CC(C)[C@]12O[C@@H]1[C@@H]1O[C@]13[C@]1(O[C@H]1C[C@@H]1C4=C(CC[C@@]13C)C(=O)OC4)[C@H]2O`, the Potency result is “inactive”. For `c1cc2c(cc1[C@H]1OC[C@H]3[C@H]1CO[C@H]3c1ccc3c(c1)OCO3)OCO2` the value was “inactive”; for `N=c1c2c(-c3ccccc3)c(-c3ccccc3)n(Cc3ccccc3)c2ncn1C1CCC(O)CC1` (stereo not drawn), 9.35 µM (active); for `CC(N[C@H]1C[C@H]1c1ccccc1)c1ccc2c(c1)OCCO2` (stereo partly drawn), “inactive”. For `CO[C@H]1CCC(O[C@H]2C[C@H]([C@]3(C)CC[C@]4(C[C@H](O)[C@@H](C)[C@@H]([C@@H](C)C=C(C)C(=O)[C@H](C)C[C@H](C)C(=O)O)O4)O3)O[C@]3(O[C@@H]([C@H]4O[C@@](O)(CO)[C@H](C)C[C@H]4C)C[C@H]3C)[C@H]2C)O[C@H]1C` (stereo partly drawn) the value was 0.264 µM (active); for `COc1ccc2c(c1)[C@]13CCCCC1C(C2)N(C)CC3` (stereo partly drawn), “inactive”. For `COCC1(CO)C(=O)C2CCN1CC2` (stereo not drawn), the Potency was 23.5 µM (active). For `c1ccc2c(CN3CCNCC3)cccc2c1` the value was “inactive”; for `CCCC[N+]1(C)[C@H]2CC(OC(=O)[C@H](CO)c3ccccc3)C[C@H]1[C@H]1O[C@H]12` (stereo partly drawn), “inactive”. For the compound `CCOC(=O)c1c(C(C#N)=CN)c2ccc(Cl)c(Cl)c2n1C`, the Potency result is “inactive”.

For `COc1ccc(C(=O)c2c(C)n(CCN3CCOCC3)c3cc(I)ccc23)cc1`, the Potency was 18.7 µM (active). For the compound `C[C@]12CC[C@H]3[C@@H](CCC4=CC(=O)CC[C@@]43C)[C@H]1CC[C@H]2OC(=O)CCC1CCCC1`, the Potency entry was “inactive”. To `C[C@]12COC(=O)C[C@@H]1CC[C@@H]1[C@H]2CC[C@@]2(C)[C@H]1CC[C@]2(C)O` belongs “inactive”.

For the compound `CC=C(C)C(=O)O[C@H]1C(C)=C2[C@@H]3OC(=O)[C@@](C)(O)[C@@]3(O)[C@@H](OC(=O)CCC)C[C@](C)(OC(C)=O)[C@@H]2[C@@H]1OC(=O)CCCCCCC`, the Potency result was “inactive”. For `N#C[C@H](O[C@@H]1O[C@H](CO[C@@H]2O[C@H](CO)[C@H](O)[C@H](O)[C@H]2O)[C@H](O)[C@H](O)[C@H]1O)c1ccccc1` the value was 9.35 µM (active); for `COC[C@H]1OC(=O)c2coc3c2[C@@]1(C)C1=C(C3=O)[C@@H]2CC[C@H](O)[C@@]2(C)C[C@@H]1OC(C)=O`, 3.72 µM (active); for `CC[C@@H]1[C@@H](C)O[C@@](O)([C@@H](C)[C@H](O)[C@H](C)[C@H]2OC(=O)C=CC=C[C@@H](C)[C@@H]([C@@H](C)[C@@H](O)[C@H](C)[C@@]3(O)C[C@H](O[C@H]4C[C@H](O)[C@H](O)[C@H](C)O4)[C@H](CC)[C@@H](C)O3)OC(=O)C=CC=C[C@@H]2C)C[C@H]1O[C@H]1C[C@H](O)[C@H](O)[C@H](C)O1`, 0.372 µM (active). As to `CC(C)[C@H]1C(=O)N[C@H](CO)Cc2c[nH]c3cccc(c23)N1C`, the Potency entry was “inactive”.

`C[C@@H]1CC[C@@]2(OC1)O[C@H]1C[C@H]3[C@@H]4CC=C5C[C@@H](O[C@@H]6O[C@H](CO)[C@@H](O[C@@H]7O[C@@H](C)[C@H](O)[C@@H](O)[C@@H]7O)[C@H](O)[C@@H]6O[C@@H]6O[C@@H](C)[C@H](O)[C@@H](O)[C@@H]6O)CC[C@]5(C)[C@@H]4CC[C@]3(C)[C@@H]1[C@H]2C`: the Potency is 2.96 µM (active).
